According to PubChem BioAssay (NCATS):
Results filed as inconclusive are left out. The source made the active and inactive calls. Calls come from the whole dose curve; as a rule, active = well fitted curve in the direction sought with a large enough effect; inconclusive = small, poorly fitted or top-dose-only effect, or another doubt; inactive = no such curve, though single readings can be large; an effect the other way counts as inactive or inconclusive.

Tests used:
[1] = target: Voltage-gated inwardly rectifying potassium channel KCNH2 (Homo sapiens) (UniProt Q12809); experiment: qHTS Assay for Small Molecule Inhibitors of the Human hERG Channel Activity (AID 588834);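 note: lower thallium flux fluorescence means stronger hERG block; nearly all actives have a fitted effect of over 50% in size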; note: potency is the fitted concentration of half-maximal effect
How it was run: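 In hERG-transduced U2OS cells, dye-loaded for 1 hr at room temperature in dark, test compounds incubated 10 min at 37 °C before thallium stimulation. AC50 values derived by Hill modelling of concentration-response.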

[2] = target: Luciferin 4-monooxygenase (Photinus pyralis) (UniProt P08659); experiment: Biochemical firefly luciferase enzyme assay for NPC (AID 624030); note: nearly all actives have a fitted effect of over 70% in size; note: potency is the fitted concentration of half-maximal effect
How it was run: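 Direct inhibition of firefly luciferase enzyme (10 nM final, 50 mM Tris Acetate) assessed by luminescence within 5 minutes. Percent activity scaled between DMSO and PTC124 positive control, with concentration-effect curves classified by fit quality and response.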

[3] = S16 Schwann cell viability assay (CellTiter-Glo assay) (AID 624031);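 note: native untransfected S16 rat Schwann cells; cellular ATP luminescence as a viability measure; series mostly up to about 58 µM; nearly all actives have a fitted effect of over 70% in size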
How it was run: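 Following overnight culture in 10% FBS DMEM, parental S16 rat Schwann cells are dosed for 24 h at 37 °C. Viability is read as CellTiter-Glo luminescence and expressed as % activity relative to DMSO (0%) and no-cell wells.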

[4] = S16 Schwann cell PMP22 intronic element firefly luciferase assay (AID 624032); note: nearly all actives have a fitted effect of over 30% in size; note: potency is the fitted concentration of half-maximal effect
How it was run: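 Luciferase reporter of PMP22 intronic-element expression in stably transfected S16 rat Schwann cells, read by ONE-Glo luminescence after 24 h compound exposure at 37 C. Activity scaled between DMSO (0%) and positive-control PTC124; concentration-effect curves quality-classified.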

Measured: Potency

Sequence of Voltage-gated inwardly rectifying potassium channel KCNH2 (Homo sapiens) (Q12809 whole entry, looked up): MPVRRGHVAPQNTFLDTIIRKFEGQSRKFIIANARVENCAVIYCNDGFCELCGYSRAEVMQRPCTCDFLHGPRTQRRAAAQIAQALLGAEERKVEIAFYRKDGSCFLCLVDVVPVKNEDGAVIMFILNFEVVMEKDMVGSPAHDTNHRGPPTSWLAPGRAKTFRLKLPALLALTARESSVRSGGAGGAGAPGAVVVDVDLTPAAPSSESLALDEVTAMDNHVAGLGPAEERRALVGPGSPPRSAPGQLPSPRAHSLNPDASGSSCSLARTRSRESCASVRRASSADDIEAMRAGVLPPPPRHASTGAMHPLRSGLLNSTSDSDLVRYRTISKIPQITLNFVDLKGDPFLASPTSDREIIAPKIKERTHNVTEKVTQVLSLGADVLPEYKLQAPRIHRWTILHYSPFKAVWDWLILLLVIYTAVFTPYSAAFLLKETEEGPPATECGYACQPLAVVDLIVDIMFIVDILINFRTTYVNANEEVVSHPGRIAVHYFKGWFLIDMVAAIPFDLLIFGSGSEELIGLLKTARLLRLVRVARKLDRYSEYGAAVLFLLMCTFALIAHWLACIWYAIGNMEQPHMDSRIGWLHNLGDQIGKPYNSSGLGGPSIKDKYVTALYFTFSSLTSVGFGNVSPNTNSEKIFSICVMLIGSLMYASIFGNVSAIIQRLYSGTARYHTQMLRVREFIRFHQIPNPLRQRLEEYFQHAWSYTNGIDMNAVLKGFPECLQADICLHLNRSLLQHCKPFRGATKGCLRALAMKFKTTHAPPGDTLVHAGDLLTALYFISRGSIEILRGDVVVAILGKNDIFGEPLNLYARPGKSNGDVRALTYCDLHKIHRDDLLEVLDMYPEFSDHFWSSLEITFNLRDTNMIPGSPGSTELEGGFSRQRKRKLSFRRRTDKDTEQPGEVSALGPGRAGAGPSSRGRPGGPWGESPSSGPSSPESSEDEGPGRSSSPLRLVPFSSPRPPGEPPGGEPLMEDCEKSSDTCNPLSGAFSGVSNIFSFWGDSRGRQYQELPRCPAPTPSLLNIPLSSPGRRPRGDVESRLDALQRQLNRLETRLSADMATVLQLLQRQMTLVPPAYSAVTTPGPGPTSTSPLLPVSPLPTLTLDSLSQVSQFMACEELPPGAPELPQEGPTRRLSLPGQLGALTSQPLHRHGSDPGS
Sequence of Luciferin 4-monooxygenase (Photinus pyralis) (P08659 whole entry, looked up): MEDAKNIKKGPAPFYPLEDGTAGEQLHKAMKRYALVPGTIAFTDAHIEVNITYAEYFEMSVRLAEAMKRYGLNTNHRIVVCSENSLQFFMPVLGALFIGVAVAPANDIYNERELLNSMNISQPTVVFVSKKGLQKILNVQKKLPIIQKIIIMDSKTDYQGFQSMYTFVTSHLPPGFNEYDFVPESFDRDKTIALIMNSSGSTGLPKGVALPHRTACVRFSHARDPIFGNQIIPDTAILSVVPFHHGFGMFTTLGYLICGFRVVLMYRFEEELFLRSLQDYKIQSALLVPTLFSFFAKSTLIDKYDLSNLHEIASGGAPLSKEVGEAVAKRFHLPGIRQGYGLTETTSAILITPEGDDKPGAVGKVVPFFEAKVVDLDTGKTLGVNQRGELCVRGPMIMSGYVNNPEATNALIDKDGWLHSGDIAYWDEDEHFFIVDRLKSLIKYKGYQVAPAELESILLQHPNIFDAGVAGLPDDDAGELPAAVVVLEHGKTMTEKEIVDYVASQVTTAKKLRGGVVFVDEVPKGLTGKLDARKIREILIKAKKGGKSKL

O=C(O)COc1nn(Cc2ccccc2)c2ccccc12
inactive: all assays above

CC1(C)CO[C@@H](CC(=O)O)CN1
inactive: all assays above

CC(=O)c1ccc2c(c1)N(CCCN(C)C)c1ccccc1S2
active: [1] 4.47 µM
inactive: all other assays above

O=C1OC(OC(=O)c2cccnc2Nc2cccc(C(F)(F)F)c2)c2ccccc21 (stereo not given)
active: [4] 7.21 µM
inactive: all other assays above

Cc1c(Cl)cccc1Nc1ccccc1C(=O)O
active: [2] 32.2 µM
inactive: all other assays above

O=C(CCCN1CCN(c2ccccn2)CC1)c1ccc(F)cc1
active: [1] 5.01 µM
inactive: all other assays above

CC(C)(C)NCC(O)COc1ccc(NC(=O)NC2CCCCC2)cc1 (stereo not given)
inactive: all assays above

NC(=O)NC(=O)Cc1ccccc1
inactive: all assays above

Nc1ccc(S(=O)(=O)Nc2ccc(Cl)nn2)cc1
inactive: all assays above

Nc1nc2c(ncn2CCC(CO)CO)c(=O)[nH]1
inactive: all assays above

O=C1NC(=O)[C@@]2(CCOc3ccc(F)cc32)N1
inactive: all assays above

O=C(Oc1ccccc1C(=O)O)c1ccccc1O
inactive: [1] | [2] | [3]

CC(C)(C)C(=O)NCCCC(=O)O
inactive: all assays above

CCC(=O)Nc1ccc(O)cc1
inactive: all assays above
